This is an account of results in PubChem BioAssay (NCI).

This is part of a sample that, as a whole, favours compounds with a hit. Of some 83,000 tested, about 20% had one in any assay.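 The endpoint reported here, percent growth, reads 100 for growth as untreated, 0 for no net growth and -100 for all cells dead.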 A number with no mark means an inactive call. Calls of active or inactive are those of the source. How the source made its calls: active means growth percent below 10; inactive means the rest.

For the experiment, the system named is HL-60(TB) leukemia. Nature of the experiment: NCI-60 one-dose screen, 48 h (100 = growth as untreated, 0 = no growth, -100 = all killed). The settings on record: 10 µM unless noted.
As to `O=C1Nc2cc(-c3ccc(NS(=O)(=O)c4ccc(-c5ccccc5)cc4)cc3)ccc2/C1=C/c1ccc[nH]1`, the growth was 31%.

As to `O=C(c1ccc(Cl)cc1)C1[C@H](c2ccccc2Cl)[C@@H](c2ccccc2)NC12C(=O)Nc1ccc(Cl)cc12` (stereo partly drawn), the growth was -39.9% (active).

In the case of `CC(C)(C)c1cc(/C=C2\S/C(=N/c3ncn[nH]3)NC2=O)cc(C(C)(C)C)c1O`, the growth was 6.76% (active).

Regarding `Cc1cccc(-c2ccccc2Oc2ccc3nnc(Cl)n3n2)c1`, the growth was 108%.

Consider `Cc1ccc(-c2cc(C(=O)N=Nc3c(O)[nH]c4ccc(Br)cc34)c3ccccc3n2)cc1`, for which the growth is 15.8%.

Regarding `COc1cc(/C=C/C(=O)c2cnn(-c3cc(=O)[nH]c4ccccc34)c2C)cc(OC)c1OC`, the growth is 0.36% (active).

`O=C(CNc1nc(-c2ccccc2)cs1)Nc1ccc(Cl)cc1[N+](=O)[O-]`: the growth is -15.1% (active).

As for `CC1CN(c2oc(-c3ccc([N+](=O)[O-])cc3)nc2C#N)CC(C)O1` (stereo not drawn), the growth is 95%.

Turning to `Cc1cccc(NC(=O)[C@]23CCC(C)(C)CC2C2=CCC4[C@@]5(C)C[C@@H](O)[C@H](O)[C@@](C)(CO)C5CC[C@@]4(C)[C@]2(C)CC3)c1` (stereo partly drawn), the growth is -14.4% (active).

`Nc1nnc(-c2cncc(Br)c2)c(-c2c[nH]c3ccc(Br)cc23)n1`: the growth is 36.7%.

Turning to `COc1ccc(-c2cc(C(=O)N=Nc3c(O)[nH]c4ccc(Cl)cc34)c3ccccc3n2)cc1`, the growth is 96%.

Take `N#Cc1ccc(NC(=O)CSc2ccc(-c3ccc(Br)cc3)nn2)cc1`: the growth was 82.9%.

Take `O=C1NC(=S)S/C1=C\c1cn(-c2ccccc2)nc1-c1ccc([N+](=O)[O-])cc1`: the growth is 9.92% (active).
